Source: PubChem (National Center for Advancing Translational Sciences (NCATS))
An excerpt weighted towards active compounds, which were near 1.7% of everything screened.
KCNH2 WT inh = qHTS for Inhibitors of KCHN2 3.1: Wildtype qHTS. AID 720551, 2013. Voltage-gated inwardly rectifying potassium channel KCNH2 (Homo sapiens), Q12809. 0.37% of 340,000 active. activity change, % at 1.84 µM. U2OS, BacMam KCNH2, thallium flux FluxOr; hits give low values;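 active = maximum activity change below -70%; inconclusive = maximum activity change between -70% and -50%; inactive = maximum activity change above -50%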
Target sequence (Q12809 whole entry, looked up): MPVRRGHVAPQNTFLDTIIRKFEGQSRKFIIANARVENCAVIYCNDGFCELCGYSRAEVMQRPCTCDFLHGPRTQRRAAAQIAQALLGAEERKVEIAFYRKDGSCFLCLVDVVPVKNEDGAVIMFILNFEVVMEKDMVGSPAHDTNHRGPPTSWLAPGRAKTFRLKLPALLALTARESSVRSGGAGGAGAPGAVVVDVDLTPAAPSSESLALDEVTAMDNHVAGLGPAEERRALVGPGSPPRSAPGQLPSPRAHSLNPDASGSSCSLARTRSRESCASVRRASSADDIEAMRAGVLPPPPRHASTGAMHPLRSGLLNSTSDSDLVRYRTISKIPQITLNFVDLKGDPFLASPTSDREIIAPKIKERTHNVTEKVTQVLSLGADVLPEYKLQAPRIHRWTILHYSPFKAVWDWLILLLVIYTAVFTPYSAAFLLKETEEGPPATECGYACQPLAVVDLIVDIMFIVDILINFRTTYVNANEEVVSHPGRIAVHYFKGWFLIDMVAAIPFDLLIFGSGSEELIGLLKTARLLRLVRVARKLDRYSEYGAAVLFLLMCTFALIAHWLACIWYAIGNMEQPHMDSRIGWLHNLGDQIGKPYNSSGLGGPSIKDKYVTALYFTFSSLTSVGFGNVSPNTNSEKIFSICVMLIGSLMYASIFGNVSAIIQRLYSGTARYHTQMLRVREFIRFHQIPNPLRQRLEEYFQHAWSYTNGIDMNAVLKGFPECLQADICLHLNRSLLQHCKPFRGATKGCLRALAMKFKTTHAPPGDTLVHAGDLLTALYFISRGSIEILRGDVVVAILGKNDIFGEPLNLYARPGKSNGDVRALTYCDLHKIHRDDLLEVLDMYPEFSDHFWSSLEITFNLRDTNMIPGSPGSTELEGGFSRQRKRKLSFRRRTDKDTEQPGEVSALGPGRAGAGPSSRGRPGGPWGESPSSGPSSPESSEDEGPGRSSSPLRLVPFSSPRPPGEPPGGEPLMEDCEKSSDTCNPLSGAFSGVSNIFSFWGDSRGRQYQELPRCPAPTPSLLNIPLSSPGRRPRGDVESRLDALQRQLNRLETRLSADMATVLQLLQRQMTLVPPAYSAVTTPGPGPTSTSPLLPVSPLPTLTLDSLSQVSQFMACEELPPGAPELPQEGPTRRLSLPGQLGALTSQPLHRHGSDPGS
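U2OS cells transduced with wild-type KCNH2 virus are loaded with FluxOr dye for 45 min, and thallium flux is measured in kinetic reads before and after stimulation buffer. Rate constants are normalized to DMSO controls.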
RXFP1 ag = qHTS Assay for Agonists of the Relaxin Receptor RXFP1 | Relaxin receptor 1 (Homo sapiens), Q9HBX9 | HEK293T-RXFP1 cAMP TR-FRET, 30 min; response scale: percent of porcine relaxin response, buffer zero | Potency, µM (series often up to 57.5 µM), inactives show at the highest dose activation, usual class: activators | 0.3% of 370,000 active; active = well fitted activation curve with a large enough effect; inconclusive = small, poorly fitted or top-dose-only effect; also: potency is read from the fitted curve at half-maximal effect; nearly all actives have a fitted effect of over 60% in size
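HEK293 cells stably expressing RXFP1, treated 30 min at 37C with compounds plus PDE4 inhibitor Ro 20174; cAMP measured by HTRF TR-FRET. Normalized to buffer and 29 nM porcine relaxin; EC50 by Hill fit.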
pAkt inh = HTS Assay for Inhibitors of Akt Phophorylation: Primary Screen | AID 651550, 2012 | Neuro2A IGF-stimulated pAkt S473 HTRF, 20 min; hits give low values | activity change, % for hits at 50 µM | 0.32% of 360,000 active; in the data active = activity change below about -80%; inconclusive = mostly about -51% to -80%
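Single-point screen (50 µM final compound) in Neuro2A cells stimulated 20 min with 6 nM IGF at 37 deg C. After lysis, Ser473-phosphorylated Akt read by HTRF (ex 330 nm, em 615/665 nm) as the 665/615 ratio.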
KCNH2 3.1 inh = qHTS for Inhibitors of KCHN2 3.1: Mutant qHTS | U2OS KCNH2 3.1, thallium flux FluxOr; hits give low values | Potassium voltage-gated channel subfamily H member 2, brain isoform KCNH2 3.1 (human) | activity change, % (tested at about 1.8 µM) | 0.95% of 340,000 active | AID 720553, 2013;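 active = maximum activity change below -70%; inconclusive = maximum activity change from -70% to -50%; inactive = maximum activity change above -50%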;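 also: thallium influx rate constant from kinetic fluorescence after stimulation buffer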
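Virally transduced U2OS (3.1 isoform, 4 h infection in dark at RT) → overnight 37 C → FluxOr + Red40 in HBSS/HEPES, 45 min → stimulation buffer, 2 min kinetic read → rate constant vs DMSO controls.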
RXFP1 antagonist = qHTS Assay for Antagonists of the Relaxin Receptor RXFP1. 0.59% of 350,000 active. Relaxin receptor 1 (Homo sapiens), Q9HBX9. AID 1259400, 2018. HEK293-RXFP1, relaxin-stimulated cAMP HTRF, 30 min; hits give low values. activity change, negative = inhibition, % at 57.5 µM;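 active = activity change of -60% or lower, but not beyond a set lower limit; inconclusive = change between -60% and -40%, or beyond the set limit; inactive = change above -40%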
Numbers without * were called inactive; i = inactive; ? = inconclusive; nt = not tested or not shown. % is scaled to controls: 0 for no effect and ±100 for the full control effect.

SMILES	KCNH2 WT inh	RXFP1 ag	pAkt inh	KCNH2 3.1 inh	RXFP1 antagonist
CCOc1ccccc1NC(=O)COC(=O)Cc1ccsc1	-15	0%	i	-7	5
CCOC(=O)/C=C1\CC(=O)Nc2nonc2N1	5	3%	i	-11	12
COc1ccc(Br)cc1-c1nc(CCl)cs1	55	18µM*	i	5	6
Clc1cccc(Cl)c1C1Nc2cccc3cccc(c23)N1	-6	6%	i	-97*	?
C=Cc1ccc2c(c1)N(C)C(=C)S2	-1	1%	i	8	-119*
O=C(N/N=C/c1ccccn1)C1CC1	-1	3%	i	9	-10
Cc1oc(-c2ccc(F)cc2F)nc1CN1CCN(C(=O)c2ccco2)CC1	6	nt	i	0	2
CNC(=S)N(CCc1c(C)[nH]c2ccc(C)cc12)Cc1cccnc1	-12	-2%	i	-3	nt
CC(CCc1ccc(O)cc1)NCCC(c1ccccc1)c1ccccc1 (stereo not drawn)	-119*	1%	i	-96*	-13
COc1cc(CO)cc(-c2cc(CO)cc(OC)c2OC)c1OC	-12	-1%	-107%*	-16	-9
COc1ccc(-c2[nH]ncc2CN2CCC(C(=O)c3ccc(F)cc3)CC2)cc1	-34	0%	i	-93*	-16
CC(=O)N(C)c1ccc(OCC(O)Cn2c3ccc(Cl)cc3c3cc(Cl)ccc32)cc1 (stereo not drawn)	-76*	2%	i	-29	13
CCOC(=O)c1c(N2CCN(c3ccccc3)CC2)cc(C)nc1C	-48	0%	i	-97*	2
CC(=O)c1c(O)cc(C(C)C)n(-c2ccccc2)c1=O	12	0%	i	1	nt
COc1cccc(NC(=O)C(=O)N2CCOCC2)c1	1	-1%	-100%*	-20	-15
O=C(O)C(c1ccccc1)N1C(=O)c2ccccc2C1=O (stereo not drawn)	-13	3%	i	13	8
Cc1cccc(CCN2C(N(C)C)=NC[C@@H]2Cc2ccccc2)c1	28	nt	i	-48	nt
CC(C)Cn1cnc2c(c(-c3ccccc3)c(-c3ccccc3)n2Cc2ccco2)c1=N	-74*	0%	i	-101*	-12
COc1ccc(-c2cc(C3CCN(c4cc(Cl)nc(N)n4)CC3)[nH]n2)cc1	2	-2%	i	-15	6
CN(C)CCN(C(=O)c1ccc2ccccc2c1)c1nc2cc3c(cc2s1)OCCO3	-4	1%	i	-6	-28
O=C(CSc1ccc(Cl)cc1)c1ccco1	-1	1%	-97%*	-5	-15
O=C(COc1ccc(Br)cc1Cl)NC(=S)N1CCc2ccccc21	3	4%	i	nt	-18
CCN(CC(=O)Nc1ccc(Br)cc1F)CC(=O)NC1CCS(=O)(=O)C1 (stereo not drawn)	14	-3%	i	-1	-3
CCOc1ccccc1NC(=O)c1ccccc1N(C)S(C)(=O)=O	-3	2%	i	-2	-3
COc1ccc(-c2nc(C(=O)Nc3ccc(C(C)=O)cc3)nn2-c2cccc(Cl)c2)cc1	nt	-6%	nt	nt	nt
SMILES	KCNH2 WT inh	RXFP1 ag	pAkt inh	KCNH2 3.1 inh	RXFP1 antagonist
CCOC(=O)NC(=O)/C(C#N)=C\NNc1ncc(C(F)(F)F)cc1Cl	-71*	-1%	i	10	-4
Cc1ccc(-n2c(-c3c(-c4ccccc4)noc3C)n[nH]c2=S)cc1	-25	1%	i	-188*	-35
c1ccc(-c2c(-c3ccccc3)n(Cc3ccco3)c3ncnc(NCCCn4ccnc4)c23)cc1	13	5%	i	nt	-65*
Oc1ccccc1CN1CCN(C(O)(c2ccccc2)c2ccccc2)CC1	38	1%	i	?	-8
Cc1ccc(-n2nc3c(=O)n(CC(=O)NCCc4ccc(Cl)cc4)nc(C)c3c2C)cc1	-4	4%	i	-12	4
CCOC(=O)c1sc(NC(=O)c2c(OC)cccc2OC)nc1C	2	0%	-119%*	20	2
CCC(=O)OCC(=O)c1c(N)n(Cc2ccccc2)c(=O)n(C)c1=O	-1	-4%	i	-19	-5
COc1ccc(CCNC(=O)C2CC(=O)N(CCc3ccccc3)C2)cc1OC (stereo not drawn)	-2	-1%	i	-7	12
CCOc1ccc(NC(=O)Cn2nc(-c3ccccc3Cl)n(CC)c2=S)cc1	0	0%	i	3	3
CCc1c(C)c2cc(Cl)c(O)c(CN(C)C)c2oc1=O	-7	20%	i	-88*	6
N#Cc1cc(-c2ccc(Cl)cc2)cnc1Sc1ccccc1	8	5%	i	-79*	15
O=[N+]([O-])c1ccc(C2CN=C(Nc3ccccc3)S2)cc1 (stereo not drawn)	0	0%	i	4	-4
Cc1ccccc1C1c2[nH]c3ccccc3c2C[C@H]2C(=O)N(C3CCN(Cc4ccccc4)CC3)CC(=O)N12 (stereo partly drawn)	nt	6%	nt	nt	nt
COc1ccccc1NC(=O)C1CCCN(S(=O)(=O)c2ccc3c(c2)CC(C)N3C(C)=O)C1 (stereo not drawn)	6	2%	i	-10	6
O=C(NCCN1CCN(c2cccc(Cl)c2)CC1)C1CCCN(S(=O)(=O)c2cnc[nH]2)C1 (stereo not drawn)	1	0%	i	-13	nt
CN1CCc2c(sc3nc(SCC(=O)N4CCOCC4)nc(N)c23)C1	-3	17%	-104%*	13	9
Cc1ccc(CN2CCC(c3nc4ccc(Cl)cc4[nH]3)CC2)cc1	-132*	0%	i	-93*	-24
Cc1ccn2c(=O)nc(SCC(=O)OCc3ccccc3)nc2c1	2	7%	i	5	-18
Cc1n[nH]c(C)c1N1C(=O)c2cccc3cc(Br)cc(c23)C1=O	-2	3%	i	2	12
COc1cc(S(=O)(=O)NCc2ccc3c(c2)OCO3)ccc1F	-5	0%	i	-8	4
CCC(=O)OCC(=O)Nc1cc(C)c(C)cc1[N+](=O)[O-]	3	1%	i	-4	0
Cc1ccc(C)c(N2CCN(C(=O)c3cc4ccc5cccnc5c4[nH]3)CC2)c1	nt	4%	nt	nt	-33
COCCCNC(=S)N(CCCN(C)C)Cc1cc2cc3c(cc2[nH]c1=O)OCCO3	1	2%	i	-14	-2
CNC(=O)Nc1ccccc1F	-241*	2%	i	7	4
